Measured values from PubChem BioAssay.
Unmarked numbers belong to inactive results. Where a call stands in place of a potency, no number is given. For some of these results: Potency and affinity values are given separately. Calls of active or inactive are those of the source. Unless noted, no rule for the calls is given here.

Key:
[1] = antimalarial activity against Dd2 strain (AID 2302;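 active = growth inhibition above 50% at the single 2 µM test dose, taken to imply half-maximal potency below 2 µM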); conditions: P. falciparum Dd2 in RBCs, LDH growth readout, 72 h; at 2 µM; stronger effect = higher value
[2] = HepG2 cytotoxicity, primary screen, cytotoxicity control for P. falciparum antimalarial project, cell-based, ATP luminescence (AID 2303;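 active = inhibition above 50%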); conditions: HepG2 viability, 24-48 h, at 10 µM, stronger effect = higher value
[3] = molecular target: L-lactate dehydrogenase (Plasmodium falciparum (isolate CDC / Honduras)) (UniProt Q27743); test: PfLDH activity inhibition – cell lysate, 3D7 strain, counter-screen for P. falciparum growth inhibition project (AID 2304); conditions: P. falciparum 3D7 crude extract, LDH APAD/NBT absorbance; at 2 µM; stronger effect = higher value
[4] = inhibition of 3D7 malaria parasite growth – strain 3D7 (AID 2306); conditions: P. falciparum 3D7 erythrocytic growth, LDH absorbance, 72 h; at 2 µM; stronger effect = higher value
[5] = molecular target: Calcium-dependent protein kinase 1 (Plasmodium falciparum (isolate 3D7)) (UniProt P62344); test: PfCDPK1 kinase inhibitors, biochemical, TCAMS library (AID 1159585; cut-off not given, nearly all actives have IC50 up to about 0.98 µM;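 also: inhibitors leave more ATP so luminescence rises with inhibition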); conditions: recombinant PfCDPK1, Kinase-Glo ATP depletion luminescence
[6] = molecular target: Plasmodium falciparum protein kinase 6 (PK6, PF3D7_1337100) (UniProt Q8IDW1); test: PfPK6 kinase inhibitors, biochemical, TCAMS library (AID 1159586); conditions: recombinant PfPK6, Kinase-Glo ATP depletion luminescence
[7] = molecular target: Protein kinase 7 (PK7), Plasmodium falciparum 3D7 (PF3D7_0213400) (UniProt Q7YTF7); test: inhibition of Plasmodium PK7 catalytic activity – biochemical, TCAMS antimalarial set, Kinase-Glo luminescence (AID 1159587); conditions: recombinant PfPK7, Kinase-Glo ATP depletion luminescence
[8] = molecular target: Calcium-dependent protein kinase 4 (Plasmodium falciparum (isolate 3D7)) (UniProt Q8IBS5); test: PfCDPK4 kinase inhibitors, biochemical, TCAMS library (AID 1159588; cut-off not given, nearly all actives have IC50 up to about 0.91 µM); conditions: recombinant PfCDPK4, Kinase-Glo ATP depletion luminescence
Sequence of Calcium-dependent protein kinase 4 (Plasmodium falciparum (isolate 3D7)) (Q8IBS5 whole entry, looked up): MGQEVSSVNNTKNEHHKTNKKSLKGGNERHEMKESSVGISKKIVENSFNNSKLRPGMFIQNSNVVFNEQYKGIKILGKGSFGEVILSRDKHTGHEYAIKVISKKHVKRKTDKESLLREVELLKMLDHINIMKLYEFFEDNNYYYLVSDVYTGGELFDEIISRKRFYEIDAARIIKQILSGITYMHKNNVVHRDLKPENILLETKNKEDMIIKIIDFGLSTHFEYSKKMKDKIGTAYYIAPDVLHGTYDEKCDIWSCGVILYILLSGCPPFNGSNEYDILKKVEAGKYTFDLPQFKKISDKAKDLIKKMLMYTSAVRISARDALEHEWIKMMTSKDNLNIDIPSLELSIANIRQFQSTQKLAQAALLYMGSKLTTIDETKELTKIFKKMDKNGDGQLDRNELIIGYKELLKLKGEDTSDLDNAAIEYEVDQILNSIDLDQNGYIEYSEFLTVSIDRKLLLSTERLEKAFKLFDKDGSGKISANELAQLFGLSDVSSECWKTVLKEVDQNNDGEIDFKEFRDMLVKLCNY

Sequence of L-lactate dehydrogenase (Plasmodium falciparum (isolate CDC / Honduras)) (Q27743 whole entry, looked up): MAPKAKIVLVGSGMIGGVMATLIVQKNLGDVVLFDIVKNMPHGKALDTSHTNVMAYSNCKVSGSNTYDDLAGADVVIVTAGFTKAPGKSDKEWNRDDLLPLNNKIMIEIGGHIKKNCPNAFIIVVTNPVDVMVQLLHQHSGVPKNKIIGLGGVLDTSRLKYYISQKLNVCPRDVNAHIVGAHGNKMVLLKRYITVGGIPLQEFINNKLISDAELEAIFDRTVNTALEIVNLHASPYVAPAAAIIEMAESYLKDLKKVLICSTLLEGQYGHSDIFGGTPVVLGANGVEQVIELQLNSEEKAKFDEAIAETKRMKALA
Sequence of Protein kinase 7 (PK7), Plasmodium falciparum 3D7 (PF3D7_0213400) (Q7YTF7 1-343): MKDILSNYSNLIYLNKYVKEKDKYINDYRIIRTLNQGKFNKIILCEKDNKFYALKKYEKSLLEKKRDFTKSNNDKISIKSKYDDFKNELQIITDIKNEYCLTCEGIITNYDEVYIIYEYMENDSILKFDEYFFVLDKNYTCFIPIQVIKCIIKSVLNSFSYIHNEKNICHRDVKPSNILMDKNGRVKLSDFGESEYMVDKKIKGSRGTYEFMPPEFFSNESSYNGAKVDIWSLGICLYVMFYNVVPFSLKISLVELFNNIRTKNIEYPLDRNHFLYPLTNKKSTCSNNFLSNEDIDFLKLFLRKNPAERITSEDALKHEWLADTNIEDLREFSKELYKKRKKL
Sequence of Calcium-dependent protein kinase 1 (Plasmodium falciparum (isolate 3D7)) (P62344 whole entry, looked up): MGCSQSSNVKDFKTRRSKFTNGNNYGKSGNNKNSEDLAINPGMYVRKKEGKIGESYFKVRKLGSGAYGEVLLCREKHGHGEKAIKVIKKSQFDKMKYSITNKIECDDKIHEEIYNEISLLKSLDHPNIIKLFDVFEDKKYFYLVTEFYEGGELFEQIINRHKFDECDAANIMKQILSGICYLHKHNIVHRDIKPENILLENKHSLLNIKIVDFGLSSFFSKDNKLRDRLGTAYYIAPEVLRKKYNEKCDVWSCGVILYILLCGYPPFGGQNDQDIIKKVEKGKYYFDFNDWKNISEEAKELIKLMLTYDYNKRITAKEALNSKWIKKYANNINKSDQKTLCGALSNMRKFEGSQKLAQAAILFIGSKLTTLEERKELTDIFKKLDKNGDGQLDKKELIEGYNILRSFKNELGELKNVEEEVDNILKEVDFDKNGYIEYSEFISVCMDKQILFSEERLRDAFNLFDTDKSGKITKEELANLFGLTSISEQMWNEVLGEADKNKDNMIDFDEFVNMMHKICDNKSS
Sequence of Plasmodium falciparum protein kinase 6 (PK6, PF3D7_1337100) (Q8IDW1 1-305): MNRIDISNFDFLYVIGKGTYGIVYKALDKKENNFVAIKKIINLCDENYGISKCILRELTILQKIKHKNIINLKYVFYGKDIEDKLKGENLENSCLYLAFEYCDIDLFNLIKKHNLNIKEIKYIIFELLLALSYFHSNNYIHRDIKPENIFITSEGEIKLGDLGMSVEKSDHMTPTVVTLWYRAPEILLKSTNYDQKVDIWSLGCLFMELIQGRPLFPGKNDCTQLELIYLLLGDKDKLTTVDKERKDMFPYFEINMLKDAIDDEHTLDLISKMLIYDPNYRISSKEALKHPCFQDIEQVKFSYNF

| SMILES | growth inhibition [1] | inhibition [2] | inhibition [3] | growth inhibition [4] | outcome [5] | outcome [6] | outcome [7] | outcome [8] |
| --- | --- | --- | --- | --- | --- | --- | --- | --- |
| CCN1CCCC(CNC(=O)/C(=C/C=C/c2cc3cc(Cl)c(Cl)cc3[nH]2)OC)C1 (stereo not given) | 89% (active) | 33% | -1% | 93% (active) | inactive | inactive | inactive | inactive |
| OCc1ccc(-c2cncc(Nc3cccc(Cl)c3)c2)cc1 | 100% (active) | 4% | -3% | 95% (active) | inactive | inactive | inactive | inactive |
| Nc1nc(N)c2c(n1)CCC(c1ccccc1)C2 (stereo not given) | -1% | 55% (active) | 1% | 93% (active) | inactive | inactive | inactive | inactive |
| Cc1ccc(O)cc1Nc1ccnc2ccc(-c3csc(CNCCN4CCOCC4)n3)cc12 | 97% (active) | -24% | -2% | 101% (active) | inactive | inactive | inactive | inactive |
| COc1cc2nc(N3CCC(CNC(=O)c4ccc(-c5ccc(Cl)cc5)cc4)CC3)nc(N)c2cc1OC | 101% (active) | 99% (active) | 8% | 100% (active) | inactive | inactive | inactive | inactive |
| NC(=O)Nc1ccc2cn[nH]c2c1 | -2% | 4% | -3% | 97% (active) | inactive | inactive | inactive | inactive |
| CCc1cn2c3c(cc(C(=O)N[C@@H](Cc4ccccc4)[C@H](O)CNC4CCCCC4)cc13)N(C)S(=O)(=O)C2 | 99% (active) | 20% | 0% | 99% (active) | inactive | inactive | inactive | inactive |
| O=C(/C=C/c1ccc(Cl)cc1)NCCCCCN1CCCC(C(=O)Nc2ccc(F)c(Cl)c2)C1 (stereo not given) | 6% | 27% | 7% | 94% (active) | inactive | inactive | inactive | inactive |
| COc1ccc(-c2cccc(NC(=O)c3cccc(C#N)c3)c2)cc1CN1CCN(C)CC1 | 16% | 25% | -2% | 91% (active) | inactive | inactive | inactive | inactive |
| Oc1ccc2nc(NCCCc3ccccc3)nc(NCCCc3ccccc3)c2c1 | 93% (active) | 5% | -3% | 101% (active) | inactive | inactive | inactive | inactive |
| Cn1ccc(-c2cccc(Nc3ccnc4cc(-c5nccs5)ccc34)c2)n1 | 94% (active) | 39% | -1% | 101% (active) | inactive | inactive | inactive | inactive |
| COc1cc2c(cc1S(=O)(=O)c1ccc(COc3ccc(C(F)(F)F)cc3)cc1)CNCC2 | 89% (active) | 32% | 5% | 103% (active) | inactive | inactive | inactive | inactive |
| O=C(Nc1ccc(-c2ccc(CN3CCNCC3)cc2)cc1)c1cccc(Cl)c1 | 16% | 58% (active) | 2% | 91% (active) | inactive | inactive | inactive | inactive |
| COc1ccc(N2CCN(CCCN3CCN(C(=O)c4ccc(/C=C/c5ccc(Cl)c(Cl)c5)cc4)CC3)CC2)c(OC)c1 | 52% (active) | 47% | -3% | 93% (active) | inactive | inactive | inactive | inactive |
| O=c1c(Br)ccccc1Br | 41% | 98% (active) | 0% | 94% (active) | inactive | inactive | inactive | inactive |
| Cc1ccc(-c2ccc3c(c2)C=C(C(=O)NC2CCN(CCNC(=O)c4cccc(C(F)(F)F)c4)CC2)CCC3)cc1 | 56% (active) | 25% | -3% | 100% (active) | inactive | inactive | inactive | inactive |
| Nc1nc(N)c2c(CCc3ccc(Cl)c(Cl)c3)cccc2n1 | 83% (active) | 51% (active) | 6% | 101% (active) | inactive | inactive | inactive | inactive |
| NC(N)=Nc1ccc(C(=O)O)c(O)c1 | 1% | -3% | -3% | 94% (active) | inactive | inactive | inactive | inactive |
| CNC(=O)C1Cc2c([nH]c3c(C)cccc23)C2(N1)C(=O)Nc1ccc(OC(F)(F)F)cc12 (stereo not given) | 50% (active) | -7% | -3% | 100% (active) | inactive | inactive | inactive | inactive |
| COc1ccc2nc(Nc3nc(-c4ccccn4)cs3)sc2c1 | 94% (active) | 40% | 4% | 93% (active) | inactive | inactive | inactive | inactive |
